The entries come from a sample that favours hits as a whole.
Pf Dd2 growth = inhibitors of Plasmodium falciparum Dd2 growth | P. falciparum Dd2 growth, SYBR Green, 72 h | AID 1347417 | hit rate 4.3% among 120,000 | Potency, µM (highest dose often 28.9 µM), for the others: at the top dose activity, negative = inhibition, hits mostly inhibitors; active means well fitted inhibition curve with a large enough effect;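 further: plate controls were DMSO vehicle for no effect and reference drug for full effect; nearly all actives have a fitted effect of over 65% in size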
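Infected erythrocytes (Dd2, 0.3% parasitemia, 2.5% hematocrit final) are added to compound in RPMI-1640/Albumax II medium, grown 72 h at 37C in low oxygen, then lysed with saponin/Triton-X containing SYBR Green and read by fluorescence.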
* marks the source's active call; other numbers are inactive results; i = inactive; [ ] = dose if it differs, or a comment. Potency means the concentration at half of the fitted maximal effect.

SMILES | Pf Dd2 growth
CCCn1c2ccc(C)cc2c2nnc(SCCN3CCCCC3)nc21 | 8.91µM*
Cc1cc(C(=O)N2CC3CC(C2)[C@H]2CCCC(=O)N2C3)no1 (some centres undefined) | -0.7%
CCNc1ncc(-c2nc3cc(S(=O)(=O)NC(C)C)ccc3n2C(C)C)cn1 | -11.3%
CNC(=O)CCc1ccnc(N2CCCC2)c1 | 17.2%
Cc1ccc(C(=O)N2CCC(CCC(=O)NC3CCCCCC3)CC2)cc1 | -4.9%
O=C1Cc2c(-c3ccsc3)n[nH]c2CN1CC1CC1 | -27.2%[44.1 µM]
COCC1(C(=O)N2C[C@@H](C(=O)O)[C@H](c3ccccc3OC)C2)CCC1 | -12.3%
Cc1nc(N2CCCC2)ncc1C(=O)NCc1cccc(Cl)c1 | 12.6%
CCN1C(=O)c2ccccc2S(=O)c2ccc(C(=O)NCc3ccccc3OC)cc21 (centres undefined) | -20.1%
COC(=O)CNC(=O)c1nc(-c2ccsc2)c2cnccn12 | -8.1%[44.1 µM]
COCc1cc(C[C@@H]2C[C@H](NC(=O)c3ccco3)C2(C)C)no1 | 10µM*
Cc1ccc(CNC(=O)c2cccn2-c2nnc(N3CCCC3)s2)cc1 | i
O=C(Nc1cnc(-c2ccc(Cl)cc2)nc1)c1ccccc1F | -21.8%
Cc1nc(-c2ccc(N(C)C)cc2)cc([C@H]2CN3CC[C@H]2C[C@@H]3CNC(=O)c2ccccc2)n1 | 3.16µM*
COc1ccc(CC(=O)N2Cc3ccccc3CC23CCCN(C(=O)CCCN)C3)cc1 (centres undefined) | 14.1%
CN1C[C@@H](NS(=O)(=O)c2ccccc2)C[C@H]1c1nc(-c2cnccn2)no1 | 15.5%[44.1 µM]
O=C(Cc1ccccc1)Nc1ccc([C@H]2OCC(=O)N[C@@H]2CO)cc1 | 27.8%[44.1 µM]
CCCC1(C(=O)O)CCCN(S(=O)(=O)c2ccsc2C(=O)O)C1 (centres undefined) | -2.4%
O=C(c1ccc2c(c1)OCO2)N1CCC2(CC1)NC(=O)N(c1ccc(F)cc1)N2 | 8.4%
CCC1=Nc2cc(C(=O)NCCCOC)ccc2Sc2ccc(Br)cc21 | -27.7%
Fc1cccc(-c2nnn3c2nc(NCc2ccc4c(c2)OCO4)c2ccccc23)c1 | 7.9%
CCc1ccccc1Nc1nn2c(=O)c3ccc(C(=O)NC(C)c4ccccc4)cc3nc2s1 (centres undefined) | 1µM*
CN1CCN(Cc2nc(C3(O)CCN(C)CC3)cs2)CC1 | 4.3%[44.1 µM]
CC(=O)N1Cc2ccccc2CC2(CCN(C)CC2)C1 | -20.8%[44.1 µM]
CC(=O)N1CCCC(c2nc(-c3cccnc3)no2)CCNC(=O)CC1 (centres undefined) | 18.6%
SMILES | Pf Dd2 growth
CN1CC2(CCN(Cc3cccn3C)CC2)CC1C(=O)N1CCOCC1 (centres undefined) | -26.1%
COCCn1cc(CN(C)Cc2ccccc2)ccc1=O | 2.6%
COc1cccc(-c2cccc(COc3cnc4c(ccn4CC(=O)O)c3)c2)c1F | i
COCCN1CCC(CN(Cc2ccncc2)C(=O)c2cnccn2)CC1 | -0.4%
NC(=O)[C@@H](Cc1ccccc1)NC(=O)[C@@]1(O)C[C@@H](O)[C@H](O)[C@@H](NC(=O)Cc2cccs2)C1 | 12.4%
Cc1nc(-c2ccc(C(F)(F)F)cc2)cc([C@H]2CN3CC[C@H]2C[C@@H]3CNC(=O)N2CCOCC2)n1 | i
COc1ccc(-c2nnc(SCC(=O)NCc3ccccc3)nc2-c2ccc(OC)c(OC)c2)cc1OC | 8.91µM*
O=S(=O)(NC[C@H]1O[C@@H](CO)[C@@H](O)[C@H]1N1CCN(c2ccccc2)CC1)c1ccc(F)cc1 | -25.4%
CCOC(=O)Cn1cnc2onc(-c3ccc(F)cc3)c2c1=O | 14.3%
COc1ccc(C(=O)N2CCCC(c3nc(-c4ccccc4)no3)CCNC(=O)CC2)c(OC)n1 (centres undefined) | 11.2µM*
COCCNC(=O)c1ccc2c(c1)N(Cc1cccc(Cl)c1)C(=O)c1ccccc1S2=O (centres undefined) | 21.8%
CN1C[C@H](NC(=O)NC2(c3ccccc3)CCOCC2)CCC[C@@H](C(=O)NCc2cc(F)cc(F)c2)CC1=O | i
CC(=O)N1CCC(C2CCN(S(=O)(=O)c3cccc(Cl)c3)C2)CC1 (centres undefined) | -18.3%
Cc1ccc(CN2COc3ccc4c(-c5ccccc5)cc(=O)oc4c3C2)cc1 | 0.708µM*
CCN(CC)c1cc(C)c2cc(NC(=O)c3cccc(OC)c3OC)ccc2n1 | -27.1%
O=C(CC1C(=O)NCCN1CC(c1ccccc1)c1ccccc1)NCc1ccoc1 (centres undefined) | i
O=C(CC(c1ccccc1)c1ccccc1F)NCc1cccnc1 (centres undefined) | -10.3%
Cn1nccc1C(=O)N1CCc2c(n(CCOc3ccccc3)n(-c3ccccc3)c2=O)C1 | 5.3%
O=C(c1ccc2c(c1)N(Cc1ccc(F)cc1)CCS2)N1CCN(c2ccccc2)CC1 | 10µM*
Cc1ccc(CN2CCSc3ccc(C(=O)N4CCN(c5cc(C)ccc5C)CC4)cc32)cc1 | 11.2µM*
CCOC(=O)c1ccccc1NC(=O)N(Cc1ccc(C)cc1)Cc1cccn1-c1nnc(N2CCCC2=O)s1 | -18.6%
C#C[C@H]1CN2CC[C@H]1C[C@@H]2COC(=O)Nc1ccc(C(C)(C)C)cc1 | -14.7%[44.1 µM]
COCCn1c(C)cc(C(=O)N2[C@H]3CC[C@@H]2c2cnc(-c4ccc(F)cc4)nc2C3)c1C | 11.2µM*
COCCNC(=O)[C@@H]1C[C@H](Oc2ccccc2)CN1C(=O)c1cc2ccccc2[nH]1 | -29.7%
CCC(CC)c1cc([C@H]2CN3CC[C@H]2C[C@@H]3CNC(=O)Cc2cccs2)nc(-c2ccncc2)n1 | 0.708µM*
SMILES | Pf Dd2 growth
CC(O)c1cc2n(n1)CCCN(CCn1cc[nH]c1=O)C2 (centres undefined) | -0.3%
O=C(Cc1c[nH]c2ncc(-c3cccnc3)cc12)NCCc1ccccc1 | i
COc1ccc(-c2noc([C@@H]3CCCN3C(=O)c3cc(C)cc(C)c3)n2)cc1 | i
CN1C(=O)CCC2(CNC(=O)Cc3c[nH]c4ccccc34)CCCC=C12 (centres undefined) | -1.9%
Cc1nc2c(OCC(=O)OC(C)(C)C)cccn2c(=O)c1-c1cc(C)n(-c2ccc(Cl)cc2)n1 | i
CN(C)C(=O)c1cc(-c2cnccc2Cl)c2cccn2n1 | 11.3%
N#Cc1ccc(CN2CC3(Cc4ccccc4NC3=O)C2)cc1 | 1.7%
CN1CCC(NC(=O)c2n[nH]c3c2CN(C(=O)c2cccc(F)c2)CC3)CC1 | 6.2%
CCN(CC)CCNC(=O)c1cc(-c2ccc(Br)s2)nc2ccccc12 | 11.2µM*
Cc1ccc(-c2cc(C(=O)O)n(C)c2)cc1 | 31.6%
Cn1c(CN2CCCCC2)nc2cc(NC(=O)c3cccc(Br)c3)ccc21 | -9.1%
COc1ccc(C(=O)NCCn2cc(SCC(=O)Nc3ccc(F)cc3)c3ccccc32)cc1 | i
NS(=O)(=O)CCCC(=O)N1CCC(c2ncc[nH]2)CC1 | -16.2%
CCOc1ccc(S(=O)(=O)Nc2nc3ccccc3nc2Nc2ccc(OC)cc2)cc1 | -5.0%
O=C1CC(c2ccccc2)N(C(=O)CNC(=O)c2ccoc2)CCCCCN1 (centres undefined) | -11.7%
Cc1cccc(NC(=O)N2CCC(CN3CCC(C)CC3)CC2)c1C | -11.2%
CCC(CC)C(=O)NC[C@H]1O[C@@H](CC(=O)N2CCN(c3ccc(F)cc3)CC2)[C@H](O)[C@@H]1O | -14.3%
COc1ccc(-c2nc3scc(CCNC(=O)c4cc(OC)cc(OC)c4)n3n2)cc1 | 7.08µM*
Cc1ccc(Cl)cc1N1CCN(C(=O)Cn2cnc3onc(-c4ccc(F)cc4)c3c2=O)CC1 | 13.5%[5.79 µM]
Fc1cccc(-c2nnn3c2nc(NC2CCCCC2)c2ccccc23)c1 | 8.91µM*
